In PMC5540273 (PLoS ONE, 2017):
Read-outs that look alike come from different tables or passages of the source.

Tests used:
[1] = system: FYN; details: concentration: 1 μM, replicates: in singlicate; n = 1
[2] = system: GAK; details: concentration: 1 μM, replicates: in singlicate; n = 1
[3] = system: T1, GCN2(Kin.Dom.2,S808G); details: concentration: 1 μM, replicates: in singlicate; n = 1
T1 construct: gene EIF2AK4

[4] = system: GRK1; details: concentration: 1 μM, replicates: in singlicate; n = 1
[5] = system: T2, GRK2; details: concentration: 1 μM, replicates: in singlicate; n = 1
T2 construct: gene ADRBK1

[6] = system: T3, GRK3; details: concentration: 1 μM, replicates: in singlicate; n = 1
T3 construct: gene ADRBK2

[7] = system: GRK4; details: concentration: 1 μM, replicates: in singlicate; n = 1
[8] = system: GRK7; details: concentration: 1 μM, replicates: in singlicate; n = 1
[9] = system: GSK3A; details: concentration: 1 μM, replicates: in singlicate; n = 1
[10] = system: GSK3B; details: n = 1
[11] = concentration: 1 μM, replicates: in singlicate
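Also: KINOMEscan kinase panel screen.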

Row | SMILES | %Inh [1] | %Inh [2] | %Inh [3] | %Inh [4] | %Inh [5] | %Inh [6] | %Inh [7] | %Inh [8] | %Inh [9] | %Inh [10, 11] | %Inh ([10]; 1 µM)
1 | Cc1cc(-c2ccnc(Nc3cccc(C#N)c3)n2)cc(C)c1O [GSK1440913] | 0% | 79% | 0% | 6% | 0% | 0% | 90.7% | 0% | 93.8% | 26% | 
2 | Cc1ccc(C)c(NC(=O)Nc2ccc(C)c(-c3ccc(C(=O)Nc4ccncc4)cc3)c2)c1 [GSK1398473] | 25% | 0% | 0% | 0% | 0% | 9% | 0% | 0% | 0% | 12% | 
3 | CC(=O)Nc1cn2nc(Oc3cccc(NC(=O)c4cccc(C(F)(F)F)c4)c3)ccc2n1 | 96.7% | 0% | 37% | 0% | 0% | 0% | 1% | 0% | 20% | 0% | 
4 | COc1ccc(NC(=O)c2ccoc2)cc1-c1ccc(C(=O)NCC2CC2)cc1 [GW810437] | 0% | 0% | 0% | 24% | 0% | 0% | 0% | 0% | 0% | 26% | 
5 | c1ccc(Oc2ccc(Nc3ccnc4cc(-c5ccc(CN6CCCCC6)o5)ccc34)cc2)nc1 [GW567143] | 74% | 79% | 24% | 0% | 0% | 8% | 0% | 0% | 4% | 8% | 
6 | Nc1ncc(-c2ccc3nccc(-c4ccncc4)c3c2)cc1S(=O)(=O)N1CCCCC1 [GSK1693850] | 0% | 11% | 4% | 21% | 0% | 0% | 8% | 11% | 22% | 13% | 
7 | Cc1ccc(O)cc1Nc1ccnc2cc(-c3ccc(CN4CCCCC4)o3)ccc12 [GW557777] | 99.7% | 99.6% | 0% | 0% | 0% | 0% | 13% | 0% | 0% | 0% | 
8 | CN(c1ccc(NC(=O)Nc2cccc(Cl)c2)cc1)c1ccnc(N)n1.Cl [GW830707] | 10% | 10% | 0% | 0% | 0% | 1% | 0% | 1% | 17% | 1% | 
9 | Cc1nn2c(=O)cc(N3CCO[C@H](C)C3)nc2n1Cc1cccc(Cl)c1Cl [GSK2373693] | 7% | 8% | 0% | 11% | 0% | 17% | 3% | 0% | 0% | 69% | 
10 | CCNC(=O)/C=C/c1n[nH]c2cc(Sc3ccccc3C(=O)NC)ccc12 | 0% | 13% | 6% | 14% | 25% | 20% | 0% | 0% | 18% | 29% | 
11 | CC(C)NCC(Cc1ccccc1)NC(=O)c1cc(Br)c(-c2ccnc3[nH]ccc23)s1.Cl.Cl (centres unmarked) [GSK1383281] | 2% | 51% | 33% | 72% | 79% | 87% | 0% | 91.5% | 7% | 0% | 
12 | CCn1c(-c2nonc2N)nc2c(-c3ccccc3)ncc(OCCCN)c21.O=C(O)C(F)(F)F.O=C(O)C(F)(F)F [GSK260205] | 0% | 83% | 0% | 0% | 0% | 63% | 0% | 0% | 15% | 17% | 
13 | COc1cccc2c(-c3ccncc3)c(-c3ccc(F)cc3)nn12 [GW468513] | 27% | 83% | 18% | 0% | 0% | 38% | 0% | 0% | 4% | 3% | 
14 | CC(C)c1nc(-c2ccc(F)c(NS(=O)(=O)c3c(F)cccc3F)c2)c(-c2ccnc(Nc3ccc(N4CCOCC4)nc3)n2)s1 [GSK1804250] | 95.9% | 92.1% | 100% | 0% | 6% | 7% | 9% | 0% | 40% | 23% | 
15 | N#Cc1cnc2cc(-c3cnc(CNCCN4CCOCC4)s3)ccc2c1Nc1ccc(Oc2ccccc2)cc1 [GW664114] | 93.2% | 43% | 100% | 0% | 0% | 27% | 0% | 0% | 6% | 10% | 
16 | COc1cccc(NC(=O)NCCNc2ccnc(Nc3ccc(F)cc3)n2)c1 [GSK1379879] | 0% | 0% | 0% | 0% | 0% | 68% | 0% | 0% | 11% | 16% | 

Row | SMILES | %Inh [1] | %Inh [2] | %Inh [3] | %Inh [4] | %Inh [5] | %Inh [6] | %Inh [7] | %Inh [8] | %Inh [9] | %Inh [10, 11] | %Inh ([10]; 1 µM)
17 | Nc1cccc(-c2ccc3c(N)n[nH]c3c2)c1 [GSK2193613] | 13% | 44% | 0% | 0% | 0% | 55% | 9% | 0% | 0% | 96.2% | 
18 | Cc1ccc(O)cc1Nc1ccnc2ccc(C(C)(C)C)cc12 [GW856805] | 96.5% | 61% | 5% | 28% | 0% | 28% | 17% | 37% | 0% | 28% | 
19 | Cn1cc(-c2ccc3c(c2)CCN3C(=O)Cc2cc(F)cc(C(F)(F)F)c2)c2c(N)ncnc21 [GSK2635225] | 41% | 21% | 2% | 0% | 0% | 0% | 3% | 0% | 8% | 2% | 
20 | O=C(O)C(F)(F)F.O=c1[nH]ccc2nc(N[C@@H]3CCNC3)nc(Nc3ccc4c(c3)S(=O)(=O)CC4)c12 [GSK2181306] | 43% | 76% | 97.3% | 95.2% | 49% | 60% | 88% | 65% | 97.8% | 92.1% | 
21 | COC(=O)Nc1nc2ccc(Oc3ccc(CC(=O)Nc4cc(C(F)(F)F)ccc4F)cc3)cc2[nH]1 [GW680903] | 37% | 0% | 2% | 0% | 0% | 66% | 0% | 0% | 5% | 0% | 
22 | Fc1cc(Cl)ccc1Nc1ccnc2cc(-c3ccc(CN4CCSCC4)o3)ccc12 [GW560106] | 90.5% | 84% | 0% | 0% | 0% | 32% | 3% | 0% | 22% | 0% | 
23 | CSc1ccc(NC2=C(c3ccc(Cl)cc3)C(=O)NC2=O)cc1 [SB-317658] | 4% | 12% | 0% | 2% | 21% | 12% | 5% | 26% | 37% |  | 0%
24 | O=C(Nc1n[nH]c2nc(-c3ccccc3O)ccc12)C1CC1 [SB-711880] | 0% | 0% | 26% | 49% | 0% | 0% | 28% | 12% | 87% |  | 53%
25 | Cc1cc(-c2c(-c3ccc(F)cc3)ncn2CCCN2CCOCC2)nc(N)n1 [SB-222517] | 0% | 5% | 0% | 31% | 0% | 4% | 20% | 0% | 0% | 32% | 
26 | COc1cc(Nc2ccnc3cc(-c4ccncc4)ccc23)cc(OC)c1OC.Cl [GW494610] | 75% | 84% | 0% | 4% | 0% | 35% | 5% | 0% | 10% | 0% | 
27 | Cc1ccc(Nc2ccnc(Nc3ccc(C)c(F)c3)n2)cc1O.Cl [GW582868] | 79% | 53% | 36% | 100% | 0% | 70% | 0% | 0% | 14% | 7% | 
28 | CN(C)c1ncnc2nc[nH]c12 [SKF-31736] | 0% | 0% | 0% | 43% | 0% | 0% | 38% | 0% | 1% | 28% | 
29 | CN(c1ccc(NC(=O)N2CCN(CCCN3CCOCC3)CC2)cc1)c1ccnc(Nc2ccc(CS(C)(=O)=O)cc2)n1.Cl [GW830899] | 18% | 59% | 0% | 0% | 0% | 0% | 43% | 0% | 0% | 0% | 
30 | Cc1cccc(Nc2nc(NCCN)ncc2C(N)=O)c1 [GSK1292139] | 48% | 65% | 41% | 0% | 0% | 0% | 15% | 0% | 6% | 11% | 
31 | CN(c1ccc2c(c1)nc(NCc1ccccc1)n2C)c1ccnc(Nc2ccc(CS(C)(=O)=O)cc2)n1.Cl [GW811603] | 69% | 0% | 0% | 0% | 35% | 8% | 33% | 16% | 0% | 0% | 
32 | Cl.O=C(Nc1ccc(Oc2ccc3[nH]c(NC(=O)c4ccco4)nc3c2)cc1)Nc1cc(C(F)(F)F)ccc1F [GW683134] | 42% | 0% | 10% | 0% | 0% | 11% | 100% | 0% | 0% | 9% | 
